High-throughput results deposited in PubChem by Sanford-Burnham Center for Chemical Genomics.
NALP1 inh: blocks the NALP1 inflammasome reconstituted in yeast | 0.61% of 280,000 active | inhibition, % at 10 µM | AID 2071 | S. cerevisiae NALP1/ASC/caspase-1 growth, X-gal OD620, 72 h; in the data active = inhibition mostly above about 24%, no sharp cut-off; inactive = mostly below about 32%
NALP3 yeast inh: inhibitors of NALP3 inflammasome in yeast. Yeast reconstituted NLRP3/ASC/caspase-1, beta-gal luminescence, 24 h. inhibition, % at 10 µM. 0.39% of 330,000 active. AID 2825;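 active = inhibition of 50% or more; inactive = inhibition below 50%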
TIM10 inh: TIM10 yeast growth inhibition. inhibition, % at 10 µM. 1.4% of 330,000 active. S. cerevisiae TIM10 strain growth, BacTiter-Glo luminescence, 24 h. AID 463195;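 active = inhibition of 40% or more at the single tested concentration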;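 note: wild-type TIM10 isogenic control strain grown at permissive 25 °C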
tim10-1 inh: tim10-1 yeast growth inhibition | inhibition, % at 20 µM | S. cerevisiae tim10-1 ts strain growth, BacTiter-Glo, 24 h | AID 463190 | 2.2% of 330,000 active;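 active = inhibition of at least 40%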;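 note: mutant grown at 25 °C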
tim23-1 inh: growth inhibitors of tim23-1 mutant yeast; S. cerevisiae tim23-1 growth, BacTiter-Glo luminescence, 24 h; inhibition, % at 20 µM; 1.3% of 330,000 active;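 active = growth inhibition of the mutant yeast at or above 50%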;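 note: temperature-sensitive mutant grown at 25 °C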
tim10-1 confirm: confirmation of tim10-1 mutant yeast growth inhibitors; 56% of 7,400 active; S. cerevisiae tim10-1 ts strain growth, BacTiter-Glo, 24 h; shares compounds with tim10-1 inh; inhibition, % at 20 µM; AID 463213;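 active = inhibition of yeast growth at or above a set limit in either of two repeat tests at 20 µM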;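 note: tim10-1 mutant grown at permissive 25 °C to find synthetic lethal compounds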
Each line names hits and unclear results; the compound was inactive in the other large screens (follow-up assays come after a bar, where shown). Compounds with a hit are over-represented: about 4% of the library has one in this group of screens.

COc1ccc(Cn2c(=S)[nH]c3ccsc3c2=O)cc1	tim10-1 inh 51 | tim10-1 confirm inactive
CCOC(=O)CSc1n[nH]c(-c2ccco2)n1	none
Cc1cc(NS(=O)(=O)c2ccccc2)c([N+](=O)[O-])cc1C	tim10-1 inh 41.3 | tim10-1 confirm inactive
COc1ccccc1-n1cc(-c2ccccc2)[nH]c1=S	none
CC(/C=N/Nc1nc(C)cc(C)n1)=C\c1ccc(C(C)C)cc1	tim10-1 inh 46 | tim10-1 confirm 35
Oc1[nH]c2c(Cl)cc(Cl)cc2c1N=NC(=S)NCC1CCCO1 (stereo not given)	tim10-1 inh 46 | tim10-1 confirm inactive
Oc1cc(Br)ccc1C=Nc1ccc(N2CCCCC2)cc1	tim10-1 inh 42 | tim10-1 confirm inactive
c1ccc(-c2cc3n(c2)CCc2ccccc2-3)cc1	tim10-1 inh 42 | tim10-1 confirm inactive
CC(=O)c1ccc(S(=O)(=O)N2CCN(c3nn(C)c(=O)n(C)c3=O)CC2)cc1	none (no result: NALP1 inh)
Cc1ccc2cc(CN(CCN(C)C)C(=S)Nc3ccccc3)c(=O)[nH]c2c1C	tim10-1 inh 40 | tim10-1 confirm inactive
O=[N+]([O-])c1c(C(Cl)Cl)nn(-c2ccccc2)c1N1CCOCC1	tim10-1 inh 44 | tim10-1 confirm 35
Cc1cccc(NC(=O)CSc2nc3ccccc3c3nc(CCc4c(C)n[nH]c4C)nn23)c1	tim10-1 inh 41.4 | tim10-1 confirm inactive
Cc1nc2ccccc2c2oc(C(=O)N3CCN(C(=O)c4ccco4)CC3)cc12	none
CC1CCCCN1C(=O)c1cccc(NC2=C(Cl)C(=O)N(Cc3ccccc3)C2=O)c1 (stereo not given)	tim10-1 inh 51 (no result: NALP1 inh) | tim10-1 confirm 35
Cc1cc(C(=O)N/N=C/c2ccc([N+](=O)[O-])cc2)c2ccccc2n1	none
CCCn1c(NC(=O)c2ccc(Cl)c(S(=O)(=O)N3CCCC3)c2)nc2ccccc21	tim10-1 inh 44 | tim10-1 confirm 31
Cc1ccc2c(nc3s/c(=C\c4ccc(-c5ccccc5C(=O)O)o4)c(=O)n32)c1C	tim10-1 inh 46.4 | tim10-1 confirm inactive
COc1ccc(C(=O)NNC(=S)NC(=O)c2cc(-c3ccccc3)nc3ccccc23)cc1	none
N#CCC(=N)N1CCN(c2ccc(F)cc2)CC1	none
COc1ccc(C(=O)Nc2ccc(Cl)c(S(=O)(=O)Nc3ccccc3OC)c2)cc1	tim10-1 inh 41 | tim10-1 confirm inactive
CCCCC(CC(O)COCC(C)C)C(=O)NNC(=S)Nc1ccccc1 (stereo not given)	none
CCn1c(SCc2nc3ccccc3c(=O)[nH]2)nc2ccccc21	tim10-1 inh 44.1 | tim10-1 confirm inactive
COC(=O)c1ccccc1NC(=S)NC(=O)COc1ccc(C)cc1	none (no result: NALP1 inh)
CCOc1ccccc1-c1nn2c(Cc3ccccc3)nnc2s1	tim10-1 inh 41.0 | tim10-1 confirm inactive
CC(C)(C)c1ccc(C(=O)NNc2cc(N3CCCCC3)nc(N3CCCCC3)n2)cc1	tim10-1 inh 40.1 | tim10-1 confirm 35.9
Cc1ccc(NS(=O)(=O)c2cccc3nsnc23)cc1[N+](=O)[O-]	none
CCc1ccc(OCC(=O)Oc2ccc([N+](=O)[O-])cc2)cc1	none
O=C(NCCCN1CCCC1=O)C1CCN(S(=O)(=O)c2c(Cl)cccc2Cl)CC1	none (no result: NALP1 inh)
O=S(=O)(c1ccccc1)N1N=C(c2ccccc2)CC1c1ccccc1F (stereo not given)	none
Cc1cccc(N/C(N)=N/c2nc(C)c(Cc3ccccc3)c(=O)[nH]2)c1	none
Cc1c(C)c2ccc(OCC(=O)Nc3ccccc3C(N)=O)cc2oc1=O	none
COc1ccc(N(CC(=O)NCCSCc2cccc(Cl)c2)S(C)(=O)=O)cc1Cl	none
CCCc1cc(-c2nc(-c3ccc(Br)cc3)cs2)ccn1	none
CN(C)c1nc(OCCNC(=O)COc2ccc(Cl)cc2Cl)nc(N(C)C)n1	tim10-1 inh 44 | tim10-1 confirm inactive
COc1ccc(OCC(=O)OCC(=O)Nc2ccc3[nH]c(=O)[nH]c3c2)cc1	none (no result: NALP1 inh)
COc1cccc(-c2nc3sc4c(c3c(=O)[nH]2)CCCCC4)c1	none
CCOc1ccc(Br)cc1S(=O)(=O)Nc1cccc(S(=O)(=O)Nc2ccccc2C(=O)O)c1	none (no result: NALP1 inh)
Cc1nc2cc(NS(=O)(=O)c3c(C)c(C)cc(C)c3C)ccc2s1	tim10-1 inh 42 | tim10-1 confirm 33
Cc1nn(-c2ccc(Cl)cc2)c2[nH]c(CCl)cc(=O)c12	tim10-1 inh 62 | tim10-1 confirm 32
Cc1ccc(Nc2nc(N)nc(CN3CCN(c4ccccc4)CC3)n2)cc1Cl	tim10-1 inh 45 | tim10-1 confirm inactive
CCOC(=O)[C@H]1[C@H]2COc3ccc(OC)cc3[C@@H]2N2C(=O)CN(CC3CCCO3)C(=O)[C@@]12C (stereo not given in full)	none (no result: NALP1 inh)
CCc1nc(N)c(C#N)c(-c2cccn2C)c1C	tim10-1 inh 41 (no result: NALP1 inh) | tim10-1 confirm inactive
CCOc1cc(N2CCOCC2)c(OCC)cc1NC(=O)CN1CCCC1	none
CCOc1cc(N2CCOCC2)c(OCC)cc1NC(=O)c1ccc2ccccc2n1	tim10-1 inh 45 | tim10-1 confirm inactive
CCn1ccnc1CN(C)Cc1cn(-c2ccc(C)cc2)nc1-c1ccc(F)cc1	none
COc1ccc(CN2CC(C(=O)NCCCN3CCCC(C)C3)CC2=O)cc1 (stereo not given)	none
CCn1c(COc2ccccc2C)nnc1SCC(=O)CC(=O)Nc1ccccc1OC	none
CCCOc1ccc(CNC(=S)Nc2ccccc2)cc1Cl	tim10-1 inh 43 | tim10-1 confirm inactive
CCN(CC)C(=O)c1ccc(Oc2ccc([N+](=O)[O-])cc2Cl)cc1	none
CCCn1c(CC)nc([N+](=O)[O-])c1S(=O)(=O)c1ccccc1	tim10-1 inh 54 | tim10-1 confirm 43
CCOC(=O)C1=C(N)Oc2cc(O)ccc2C1c1cccc([N+](=O)[O-])c1 (stereo not given)	tim10-1 inh 46 | tim10-1 confirm inactive
COc1ccc(C)c2sc(N(CCN(C)C)C(=O)c3ccc4ccccc4c3)nc12	tim10-1 inh 44 | tim10-1 confirm inactive
COc1cc(C(=O)OCC(=O)NC2CCCCC2)cc2c1OCCO2	none (no result: NALP1 inh)
CCCCNC(=O)CCc1nc2cccnc2n1Cc1ccccc1	none
C/C(=N\NC(=S)Nc1cc(S(=O)(=O)N2CCOCC2)ccc1Cl)c1ccc(N2CCOCC2)cc1	none
O=C(C1CCC(C(=O)N2CCc3ccccc32)CC1)N1CCc2ccccc21 (stereo not given)	none (no result: NALP1 inh)
Cc1ccnc(NC(=O)C23CC4CC(CC(C4)C2)C3)c1	tim10-1 inh 48.9 | tim10-1 confirm 33.9
